Pf growth 48h – P. falciparum growth inhibition at 48 hours (one generation). P. falciparum luciferase growth in erythrocytes, 48 h. Potency, µM (series often up to 28.7 µM), usual class: inhibitors. 310,000 tested, 5.9% active. AID 504832
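Parasite viability was followed by luminescence of a genomically integrated firefly luciferase. Cultures held 0.1% parasitemia at 2% hematocrit (final), incubated under 5% CO2 at 37 C.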
LmPK inhibitor – LmPK (Leishmania mexicana) enzyme inhibition; purified LmPK, Kinase-Glo ATP luminescence, 1 h; 290,000 tested, 0.37% active; Potency, µM (highest dose often 57.5 µM), actives largely listed as inhibitors
Target sequence (Q27686 whole entry, looked up): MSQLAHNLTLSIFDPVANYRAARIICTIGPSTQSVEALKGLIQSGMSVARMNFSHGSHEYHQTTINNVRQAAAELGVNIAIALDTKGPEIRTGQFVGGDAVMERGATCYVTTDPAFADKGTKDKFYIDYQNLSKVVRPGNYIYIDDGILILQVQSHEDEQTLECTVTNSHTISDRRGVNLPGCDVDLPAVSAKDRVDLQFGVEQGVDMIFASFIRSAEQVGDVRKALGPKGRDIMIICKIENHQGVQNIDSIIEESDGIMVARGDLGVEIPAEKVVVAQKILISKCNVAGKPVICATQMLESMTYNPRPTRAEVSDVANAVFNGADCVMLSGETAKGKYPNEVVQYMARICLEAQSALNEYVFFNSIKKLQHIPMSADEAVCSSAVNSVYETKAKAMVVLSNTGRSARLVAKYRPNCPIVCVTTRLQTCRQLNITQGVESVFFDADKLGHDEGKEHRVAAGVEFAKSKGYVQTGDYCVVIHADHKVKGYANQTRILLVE
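In 50 mM imidazole pH 7.2 with 7 mM MgCl2, LmPK (0.1 nM) turned over PEP (0.5 mM) and ADP (0.1 mM) for 1 h at room temperature. Luciferase read-out of ATP.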
Pf growth 96h – inhibits malaria parasite growth, 96 h. P. falciparum luciferase reporter growth, 96 h. Potency, µM (doses to about 28.7 µM), hits mostly inhibitors. 320,000 tested, 6.9% active. AID 504834
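Erythrocytes infected with luciferase-expressing P. falciparum were dispensed at 2% hematocrit and 0.05% parasitemia (final), then incubated with compounds 96 hours at 37 C in 5% CO2. Luminescence after detection reagent addition reported growth.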
Shiga inhibitor – inhibitors of Shiga toxin in Vero cells; Vero cells, Shiga toxin protein synthesis inhibition reporter; inhibition, % at 38.7 µM; 290,000 tested, 9.2% active; in the data active means inhibition mostly above about 28%, no sharp cut-off; inactive means mostly below about 43%
Cycloheximide cs – counter-screen for Shiga toxin inhibitors: cycloheximide protein synthesis inhibition; cell reporter, cycloheximide protein synthesis inhibition counterscreen; max response, %; 300,000 tested, 12% active; AID 2314; in the data active means max response mostly above about 13%, no sharp cut-off; inactive means mostly below about 14%; further: read at 38.3 µM for the half of the compounds with a filed dose
Of the large screens only hits and unclear results are named; the others gave an inactive call. In the library only some 22% were active in any assay of this set; here they are far more common. Unless noted, the call rests on the fitted dose curve; in most records, active means well fitted inhibition curve with a large enough effect; inconclusive means small, poorly fitted or top-dose-only effect, or another doubt; inactive means no such curve, though single readings can be large or run the other way.

O=C(C1=C[C@H](C2CCCCC2)C[C@H](OCc2ccc(CO)cc2)O1)N1CCN(Cc2ccccc2)CC1	Pf growth 48h 5.2µM, Pf growth 96h 12µM
O=C(NCCCN1CCOCC1)c1c(O)c2ccccc2[nH]c1=O	none
Cc1cccc(NC(=O)Nc2ccc(S(N)(=O)=O)cc2)c1	none
Cc1cc(C(=O)NC2CC(C)(C)Cc3c2cnn3-c2ccc(F)cc2)nn1C (configuration not stated)	none
COc1ccccc1/C=C/CN1CCCC(CO)(Cc2cccc(Cl)c2)C1 (configuration not stated)	Pf growth 48h inconclusive, Shiga inhibitor 47
O=C(NCc1ccccc1Cl)NCc1ccccc1Cl	none
CN(C)C(CNC(=O)c1ccc(NS(=O)(=O)c2ccc(F)c(F)c2)cc1)c1ccccc1 (configuration not stated)	Pf growth 48h inconclusive (no result: LmPK inhibitor, Shiga inhibitor, Cycloheximide cs)
Cc1nc2ccccn2c1C(=O)N=Nc1c(O)[nH]c2ccccc12	Pf growth 96h inconclusive
O=P(O)(O)C(O)(Cn1ccnc1)P(=O)(O)O	none (no result: LmPK inhibitor)
Cc1cc(C)cc(OCC(=O)Nc2ccc3c(c2)C(=O)c2ccccc2C3=O)c1	Shiga inhibitor 46, Cycloheximide cs 20
Cc1nc2cc(F)ccc2n1C1CCN(C(=O)c2c(F)cccc2F)CC1	Pf growth 48h 1.5µM
CC(=O)N1CCc2cc(S(=O)(=O)NCCC(=O)Nc3cccc(C)c3C)ccc21	Pf growth 48h inconclusive, Pf growth 96h 3.7µM
Cc1ccc(NC(=O)C2CC(=O)n3ncnc3N2)cc1C (configuration not stated)	none
C=CCNc1nc(-c2c(C)nc3ncccn23)cs1	none (no result: Shiga inhibitor)
Cc1ccc(NS(=O)(=O)c2ccc3c(c2)NC(=O)CO3)cc1Cl	none
COc1ccc2c(Cl)c(C(=O)NN3CCN(C)CC3)sc2c1	Pf growth 96h inconclusive, Cycloheximide cs 23
CCCCn1c(N)c(N(CCOC)C(=O)CSc2nc3ccc(C)cc3[nH]2)c(=O)[nH]c1=O	Pf growth 48h inconclusive, Pf growth 96h 9.3µM
CS(=O)(=O)c1ccccc1-c1nnc(NC(=O)c2cccc(N3C(=O)CCC3=O)c2)o1	none (no result: LmPK inhibitor, Shiga inhibitor, Cycloheximide cs)
CC1CCCN(C(=O)CCc2ccccc2)C1 (configuration not stated)	Shiga inhibitor active, Cycloheximide cs 9.3
O=C1c2sc3nc4n(c(=O)c3c2CCC1Br)CCCCC4 (configuration not stated)	Pf growth 48h inconclusive, LmPK inhibitor 28.2µM, Pf growth 96h 9.28µM, Shiga inhibitor 52.6, Cycloheximide cs 31.4
CSc1ccc(/C=C(\C#N)C(=O)Nc2cccc(C)c2)cc1	Pf growth 96h inconclusive, Cycloheximide cs 22
CC/C(=N/NC(=O)c1ccc(Br)o1)c1ccc(Cl)cc1	Shiga inhibitor 125, Cycloheximide cs 39
CC(C(=O)C12CC3CC(CC(C3)C1)C2)N1CCOCC1 (configuration not stated)	Pf growth 96h 1.9µM (no result: Shiga inhibitor)
CCC(C)NC(=O)c1c(C)cc(=O)oc1C (configuration not stated)	Pf growth 96h inconclusive
COc1ccccc1-c1nn(-c2ccccc2)cc1C(=O)N1CCN(C(=O)c2ccco2)CC1	Pf growth 48h inconclusive (no result: LmPK inhibitor, Shiga inhibitor, Cycloheximide cs)
CCOC(=O)Nc1ccc(Cc2ccncc2)cc1	Pf growth 96h inconclusive, Cycloheximide cs 25.6
COc1ccc(OC)c(C(=O)CC2OC(=O)c3ccccc32)c1 (configuration not stated)	Pf growth 48h inconclusive, Pf growth 96h inconclusive
O=c1c2ccccc2cnn1-c1ccc(Br)cc1	Shiga inhibitor 64.9, Cycloheximide cs 56.8
COc1ccc(CCNCc2ccccc2)cc1	none
COc1ccc(Cl)cc1NC(=O)Cn1c(NCCO)nc2ccccc21	none
COc1ccc(NC(=O)/C(C#N)=C\c2ccc(-c3cc(C(=O)O)ccc3C)o2)cc1	none
Cc1[nH]n(C(N)=S)c(=O)c1N=Nc1cccc(C(F)(F)F)c1	Pf growth 48h 1.31µM, Pf growth 96h inconclusive, Shiga inhibitor 32.5
Cc1ccc(NC(=O)c2ccc(-n3cccn3)c([N+](=O)[O-])c2)cc1C	Pf growth 96h inconclusive, Shiga inhibitor 45, Cycloheximide cs 34
Oc1ccc2cc(Br)ccc2c1CN1CCCC1	Pf growth 48h inconclusive, Pf growth 96h 4.7µM
Cc1nnc(NCc2ccco2)s1	none
CC(=O)C[C@H](O)CC(=O)[C@@H]1OC(=O)CCCCCCc2ccccc21	none (no result: LmPK inhibitor, Shiga inhibitor, Cycloheximide cs)
O=[N+]([O-])c1cccc(/C=N\N2CCN(Cc3ccccc3Cl)CC2)c1	Cycloheximide cs 16
CCCn1c(NC(=O)c2cccc(C)c2C)nc2ccccc21	Pf growth 96h 8.3µM (no result: Pf growth 48h)
COC(=O)CC(c1ccc(C#N)cc1)n1c(C)ccc1C (configuration not stated)	Pf growth 48h 9.28µM, Pf growth 96h 13.1µM
c1cc2c(cc1-c1[nH]ncc1CN1CC3C[C@@H]4CC1C[C@H](C3)C4)OCO2	Pf growth 48h inconclusive, Pf growth 96h inconclusive
CCc1ccc(-n2c(C)nc3cc(C(=O)NCc4cccnc4)ccc32)cc1	Pf growth 48h inconclusive, Pf growth 96h inconclusive
O=C(NCC1CCCO1)C1CCN(C(=O)c2ccc(Cl)cc2)CC1 (configuration not stated)	none (no result: Pf growth 96h)
O=C(NCc1ccccn1)c1ccc(Cl)c(S(=O)(=O)N2CCCCC2)c1	Pf growth 48h inconclusive
COCCNC(=O)CCc1nnc(C2(c3ccc(Cl)cc3)CCC2)o1	Pf growth 96h inconclusive
Cc1ccc(CN2C(=O)C(C)Nc3ncnc(N4CCOCC4)c32)cc1 (configuration not stated)	Pf growth 48h 10µM, Pf growth 96h 12µM (no result: LmPK inhibitor, Shiga inhibitor, Cycloheximide cs)
c1ccc(C2(N3CCCC3)CCCCC2)cc1	Pf growth 48h 15µM, Pf growth 96h 13µM (no result: LmPK inhibitor, Shiga inhibitor, Cycloheximide cs)
CCCC(=O)NC(c1ccc(Cl)cc1Cl)c1ccc2cccnc2c1O (configuration not stated)	Pf growth 48h inconclusive
O=C(Cc1ccc2c(c1)OCCO2)Nc1ccc(Cl)c(S(=O)(=O)N2CCOCC2)c1	Pf growth 48h inconclusive, Pf growth 96h 9.3µM (no result: LmPK inhibitor, Shiga inhibitor, Cycloheximide cs)
CC(C)(C)NC(=O)c1ccc2c(c1)C(=O)N(C1CCCCC1)C2=O	Shiga inhibitor 80, Cycloheximide cs 48
COCC1CCN(C(=O)CCc2nnc(C3(c4ccc(Cl)cc4)CCC3)o2)CC1	Pf growth 48h inconclusive, Cycloheximide cs 15
CN1CCN(C(=O)Nc2cccc(-c3ccccc3)c2)CC1	none
CSCCC(C(=O)N1CC2(C)CC1CC(C)(C)C2)N1C(=O)c2ccccc2C1=O (configuration not stated)	Pf growth 96h 13µM
CC(C)C[C@H](NC(=O)CNC(=O)[C@H](CCC(N)=O)NC(=O)[C@H](CC(C)C)NC(=O)[C@H](CC(C)C)NC(=O)[C@H](CCCNC(=N)N)NC(=O)[C@H](CCC(N)=O)NC(=O)[C@H](CC(C)C)NC(=O)[C@H](CCCNC(=N)N)NC(=O)[C@H](C)NC(=O)CNC(=O)[C@H](CCC(=O)O)NC(=O)[C@H](CCCNC(=N)N)NC(=O)[C@H](CC(C)C)NC(=O)[C@H](CCCNC(=N)N)NC(=O)[C@H](CO)NC(=O)[C@H](CC(C)C)NC(=O)[C@H](CCC(=O)O)NC(=O)[C@H](CO)NC(=O)[C@@H](NC(=O)[C@H](Cc1ccccc1)NC(=O)[C@@H](NC(=O)CNC(=O)[C@H](CC(=O)O)NC(=O)[C@H](CO)NC(=O)[C@@H](N)Cc1cnc[nH]1)[C@@H](C)O)[C@@H](C)O)C(=O)N[C@H](C(N)=O)C(C)C	none (no result: Pf growth 48h, LmPK inhibitor, Pf growth 96h)
COc1ccc(NC(=O)c2ccccn2)cc1OC	Shiga inhibitor 90, Cycloheximide cs 61
COc1ccccc1CCNC1CCC(C(C)(C)C)CC1 (configuration not stated)	Pf growth 48h 2.3µM, Pf growth 96h 2.6µM
COc1ccc(CC(N)C(=O)NC2C(CO)OC(n3cnc4c(N(C)C)ncnc43)C2O)cc1 (configuration not stated)	Pf growth 48h 0.38µM, Pf growth 96h 0.34µM (no result: LmPK inhibitor, Shiga inhibitor, Cycloheximide cs)
O=C(C#Cc1ccccc1)NCc1ccccc1F	Shiga inhibitor 67.2, Cycloheximide cs 20.9

Source: PubChem BioAssay (National Center for Advancing Translational Sciences (NCATS))
